Unmarked numbers belong to inactive results.
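Also: conidia screened in RPMI 1640 medium under 5% CO2, growth read by spectrophotometer, medium with 0.5% DMSO serving as the untreated reference.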

The subject of the experiment is Scedosporium aurantiacum CBS 136046. Put plainly: growth inhibition relative to DMSO control (OD600); higher = more antifungal activity, active = 80 or more; extreme values may be limits of the assay. The settings on record: 5 µM; 72 h; 37 °C.
Take `O=C(Nc1ncc(Cc2cccc3ccccc23)s1)C1CCCCC1`: the growth inhibition is 4.7%. With `CCC(C)NCC(O)Cn1c2ccc(Cl)cc2c2cc(Cl)ccc21` (stereo not drawn), the growth inhibition was 25%. For `Clc1cccc(-c2nnc(-c3ccccc3)o2)c1` the value was 1.29%; for `CCNC(=O)Nc1cc(-c2ccccc2)c(-c2cncc(C(=O)O)c2)cn1`, 8.53%. Take `Cc1ccc(NC(=O)c2ccc(CN3CCN(C)CC3)cc2)cc1Nc1nccc(-c2cccnc2)n1`: the growth inhibition is 17.6%.

Turning to `CO/N=C(\C(=O)N[C@@H]1C(=O)N2C(C(=O)OCOC(=O)C(C)(C)C)=C(/C=C\c3scnc3C)CS[C@H]12)c1csc(N)n1`, the growth inhibition was 0%. Next, `C=CCc1cc(Cc2cnc(N)nc2N)cc(OC)c1O`: 0%; `CCCCSc1nc(N)c2[nH]c(=O)c(=O)n(Cc3ccccc3)c2n1`: 6.53%. As for `Cc1ccc(S(=O)(=O)Nc2cccc3cccnc23)cc1`, the growth inhibition was 42.5%. For `Cc1ccccc1NC(=O)Nc1cccc([N+](=O)[O-])c1` the value was 12.4%; for `CCc1ccccc1OCCN1CCCCCC1`, 26.2%. For `Nc1nc(O)c(Br)c(-c2cccc(Cl)c2)n1` the value was 4.65%; for `CCc1cc(CCC(=O)Nc2ccccc2O)c(O)nc1C`, 5.23%; for `COc1ccc2nc(-c3ccccc3)cc(O)c2c1`, 17.5%. For `O=C(O)c1sccc1S(=O)(=O)n1ccc2cc(Br)ccc21` the value was 14.6%; for `NC1C2CC3CC(C2)CC1C3` (stereo not drawn), 23.6%. For the compound `O=C(O)c1ccc(-c2ccc(O[C@H]3O[C@H](CO)[C@@H](O)[C@H](O)[C@@H]3O)cc2)cc1`, the growth inhibition is 10.9%. As for `O=C1NC(=O)C(Br)=C1Br`, the growth inhibition is 24.4%. Next, `C/C(=N\NC(=O)C1CC1c1ccccc1)c1ccc(NC(=O)c2ccco2)cc1` (stereo not drawn): 1.06%. For `COc1ccc(OCc2ccc(COc3c(Cl)cccc3Cl)cc2)c(Cl)c1` the value was 21.7%; for `O=C(CCc1ccc2c(c1)OCO2)NCc1ccc(-c2ccccc2F)cc1`, 28.3%. Next, `O=C1[C@H](CC[C@H](O)c2ccc(F)cc2)[C@@H](c2ccc(O)cc2)N1c1ccc(F)cc1`: 13.9%; `COc1ccc(COc2cc3oc(=O)c4cc(C(C)O)ccc4c3cc2OC)cc1` (stereo not drawn): 2.35%; `NCCCc1ccccc1C(=O)Nc1ncc([N+](=O)O)s1`: 0%. In the case of `Nc1nc(=O)c(Br)c(-c2ccccc2)[nH]1`, the growth inhibition was 0.62%. As for `CC(C)(C)NC(=O)[C@@H]1CN(Cc2cnc3occc3c2)CCN1C[C@@H](O)C[C@@H](Cc1ccccc1)C(=O)N[C@H]1c2ccccc2C[C@H]1O`, the growth inhibition was 1.85%. Take `CCc1nc(N)nc(N)c1C#CC(C)c1cc(OC)cc(-c2ccncc2)c1` (stereo not drawn): the growth inhibition is 48.8%. Take `C[C@@H](NC(=O)c1cccc(-c2cnc(-c3cc4ccccc4cn3)[nH]2)c1)c1ccc(F)cc1`: the growth inhibition is 18.9%. For `Nc1nc(N)c2c(Sc3ccccc3)cccc2n1` the value was 18%. For `CCCCCCCCC(CP(=O)(O)C(C)N)C(=O)O` (stereo not drawn) the value was 6.14%. Next, `CC(C)Nc1nc2cc(Cl)c(Cl)cc2n1[C@H]1O[C@@H](CO)[C@H](O)[C@@H]1O`: 8.22%; `O=S(=O)(Nc1ccc(O)cc1)c1cccc2cccnc12`: 13.2%; `NC(=O)c1c(N)sc2c1CCCCC2`: 6.23%. Regarding `O=C(/C=C\n1cnc(-c2cc(C(F)(F)F)cc(C(F)(F)F)c2)n1)NNc1ccccn1`, the growth inhibition is 24.4%. Next, `OB1OCc2cc(Cl)ccc21`: 6.18%; `O=c1oc2ccc(Br)cc2cc1CSc1ncc[nH]1`: 18.7%; `O=C(Nc1ccc(N2CCN(C(=O)c3ccccc3)CC2)cc1)c1ccc2c(c1)OCO2`: 16.5%.

Regarding `Nc1nc(-c2ccccc2)nc2[nH]nc(Nc3ccc(C(F)(F)F)cc3)c12`, the growth inhibition was 16.5%.
